Screening results as filed in PubChem.
A selection: hits, their analogues and other compounds. The true share with any hit is near 18%.
TDP1 cell noCPT – qHTS for Inhibitors of human tyrosyl-DNA phosphodiesterase 1 (TDP1): qHTS in cells in absence of CPT. 15% of 420,000 active. DT40 Tdp1-/- hTDP1 cells, no CPT, ATP luminescence, 48 h. Potency, µM (series often up to 46.2 µM), hits mostly inhibitors; also: nearly all actives have a fitted effect of over 55% in size
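Chicken DT40 Tdp1-/- cells stably complemented with human TDP1 were seeded at 400 cells/well with DMSO in place of 20 nM camptothecin. After compound pinning, cells grew at least 48 hr at 37 °C; viability read by CellTiter-Glo luminescence.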
LDHA block – qHTS assay for inhibitors of human lactate dehydrogenase. activity change, % (values are at about 110 or 230 µM). 0.15% of 480,000 active. L-lactate dehydrogenase A chain (Homo sapiens), P00338. purified LDHA, NADH/diaphorase-resazurin fluorescence; hits give low values; in the data active = activity change below about -30%; inconclusive = mostly about -25% to -30%
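Human LDH5 at 2 nM final in Tris HCl pH 7.4 with 0.06 mM NADH and 0.2 mM pyruvate, reacted 5 minutes at room temperature. Remaining NADH coupled via diaphorase/resazurin; resorufin fluorescence read at 0 and 20 minutes, normalized to enzyme-free and DMSO wells.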
TDP1 cell CPT – qHTS for Inhibitors of human tyrosyl-DNA phosphodiesterase 1 (TDP1): qHTS in cells in presence of CPT; chicken DT40 Tdp1-/-;hTDP1 cells + 20 nM CPT, ATP luminescence, 48 h; Potency, µM (doses to about 46.2 µM), most hits filed as inhibitors; 12% of 420,000 active; also: nearly all actives have a fitted effect of over 55% in size
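Chicken DT40 Tdp1-/- cells stably complemented with human TDP1 were seeded at 400 cells/well in medium containing 20 nM camptothecin, exposed to pin-transferred compounds, and grown at 37 °C for at least 48 hr. Viability was read as ATP luminescence.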
RORg inh – qHTS for inhibitors of ROR gamma transcriptional activity; Nuclear receptor ROR-gamma (Mus musculus), P51450; Drosophila S2 Gal4-RORgamma UAS-luciferase reporter, 20 h; Potency, µM (highest dose often 53.6 µM), most hits filed as inhibitors; 5.4% of 310,000 active; AID 2551, 2010; also: nearly all actives have a fitted effect of over 60% in size
Target sequence (P51450 whole entry, looked up, the tested form may be a part): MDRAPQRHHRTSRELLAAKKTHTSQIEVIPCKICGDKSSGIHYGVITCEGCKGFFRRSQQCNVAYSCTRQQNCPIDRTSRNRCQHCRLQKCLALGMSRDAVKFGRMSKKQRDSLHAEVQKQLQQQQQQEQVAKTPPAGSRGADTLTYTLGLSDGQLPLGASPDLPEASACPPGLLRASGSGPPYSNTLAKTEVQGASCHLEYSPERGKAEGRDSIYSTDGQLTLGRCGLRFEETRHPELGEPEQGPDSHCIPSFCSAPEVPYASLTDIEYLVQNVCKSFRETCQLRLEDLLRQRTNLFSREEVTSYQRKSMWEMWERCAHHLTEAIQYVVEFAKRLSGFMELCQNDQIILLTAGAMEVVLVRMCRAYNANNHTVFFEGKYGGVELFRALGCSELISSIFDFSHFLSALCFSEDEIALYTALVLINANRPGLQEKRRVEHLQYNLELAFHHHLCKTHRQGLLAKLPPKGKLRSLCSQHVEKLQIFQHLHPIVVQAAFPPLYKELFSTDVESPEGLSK
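Luminescence from a UAS-regulated Photinus luciferase reporter in stably transfected Drosophila Schneider cells is measured; decreased signal marks ROR gamma inhibition. Fusion expression is induced by 700 uM copper sulfate for 20 hr.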
IL-1B inflam inh – qHTS for Inhibitors of Inflammasome Signaling: IL-1-beta AlphaLISA Primary Screen; 4.7% of 360,000 active; THP-1 LPS/ATP IL-1B secretion, AlphaLISA, 16 h; hits give low values; activity change, % at 57.5 µM; AID 743279, 2014; in the data active = activity change below about -50%; inconclusive = mostly about -30% to -49%
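Secreted IL-1B measured by AlphaLISA bead assay after 16 h compound exposure of THP-1 cells; compounds (final up to 57.5 uM) added 1 h before LPS (250 ng/mL) and ATP (1.25 mM) stimulation; lower signal means less secretion.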
VP16 counter – VP16 counterscreen qHTS for inhibitors of ROR gamma transcriptional activity | Potency, µM (doses to about 53.6 µM), hits mostly inhibitors | 3.5% of 310,000 active | Drosophila S2 Gal4-VP16 UAS-luciferase, luminescence, 20 h;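 also: Gal4-VP16 expression switched on by copper sulfate through the metallothionein promoter; nearly all actives have a fitted effect of over 50% in size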
Numbers stand for hits. Unless noted, calls follow the shape of the dose curve; as a rule, active = well fitted curve in the direction sought with a large enough effect; inconclusive = small, poorly fitted or top-dose-only effect, or another doubt; inactive = no such curve, though single readings can be large; an effect the other way counts as inactive or inconclusive.

Screening CCCOc1ccc(F)cc1-c1cc(C(=O)NCc2cccs2)[nH]n1 returned TDP1 cell noCPT 7.3µM, LDHA block inactive, TDP1 cell CPT 23µM and IL-1B inflam inh inconclusive.
`CCCCC(=O)N(C)c1c(CC)nc2c(OCCC3CCCCC3)cccn12` gave TDP1 cell noCPT 16µM, LDHA block inactive, TDP1 cell CPT inconclusive and IL-1B inflam inh -68.
Screening COc1ccccc1NC(=O)N(CCN1CCOCC1)Cc1cc2cc(C)cc(C)c2[nH]c1=O returned TDP1 cell noCPT inactive, LDHA block inactive, TDP1 cell CPT inactive, RORg inh inactive, IL-1B inflam inh inactive and VP16 counter inactive.
For COc1ccc(-c2csc(NC(CO)c3nc4ccccc4n3CCCO)n2)cc1 (stereo unspecified) the results were TDP1 cell noCPT inconclusive, LDHA block inactive, TDP1 cell CPT inconclusive and IL-1B inflam inh inactive.
`Cc1nnc(SCC(=O)Nc2ccc(O)cc2)c2ccccc12` gave TDP1 cell noCPT inactive, LDHA block inactive, TDP1 cell CPT inactive, RORg inh inconclusive, IL-1B inflam inh -98 and VP16 counter inactive.
Screening COc1ccc(C2=NN(C(=O)CSc3ncccn3)C(c3ccc(C)cc3)C2)cc1 (stereo unspecified) returned TDP1 cell noCPT 18µM, LDHA block inactive, TDP1 cell CPT inconclusive, RORg inh inactive, IL-1B inflam inh inactive and VP16 counter inactive.
COc1ccc(CCNC(C(=O)Nc2cc(C)cc(C)c2)c2ccccc2)cc1 (stereo unspecified) was read as TDP1 cell noCPT inconclusive, LDHA block inactive, TDP1 cell CPT inconclusive, RORg inh inactive, IL-1B inflam inh inconclusive and VP16 counter inconclusive.
Screening Cc1ccc(S(=O)(=O)N(C)CC(=O)Nc2ccncc2)cc1 returned TDP1 cell noCPT inconclusive, LDHA block inactive, TDP1 cell CPT inconclusive, RORg inh inactive, IL-1B inflam inh inactive and VP16 counter inactive.
Nc1ccccc1N=c1ssnc1Cl was read as TDP1 cell noCPT inconclusive, LDHA block inactive, TDP1 cell CPT inconclusive, RORg inh inactive, IL-1B inflam inh inactive and VP16 counter inactive.
CN1CCN(C(=S)Nc2ccc(Cl)cc2)CC1 was read as TDP1 cell noCPT inactive, LDHA block inactive, TDP1 cell CPT inactive, RORg inh inactive, IL-1B inflam inh inactive and VP16 counter inactive.
`CCOC(=O)C1CCCN(C(=O)COc2ccc(C(=O)c3ccccc3)cc2)C1` (stereo unspecified) gave TDP1 cell noCPT 23µM, LDHA block inactive, TDP1 cell CPT 23µM and IL-1B inflam inh inactive.
For Fc1ccc(CN2CCN(c3ncnc4scc(-c5ccccc5)c34)CC2)cc1 the results were TDP1 cell noCPT inconclusive, LDHA block inactive, TDP1 cell CPT inconclusive, RORg inh inactive, IL-1B inflam inh inconclusive and VP16 counter inactive.
Screening Cc1cccc(NC(=O)N2CCC(C(=O)c3ccc(F)cc3)CC2)c1 returned TDP1 cell noCPT inconclusive, LDHA block inactive, TDP1 cell CPT inconclusive, RORg inh inactive, IL-1B inflam inh inactive and VP16 counter inactive.
Cc1ccc(C(CCNCCN(C)C)C2CCOC(C)(C)C2)cc1 (stereo unspecified) was read as LDHA block inactive.
For CC1(C)Cc2c(c(N3CCOCC3)nc3sc4c(NCc5ccco5)nnnc4c23)CS1 the results were TDP1 cell noCPT 18µM, LDHA block inactive, TDP1 cell CPT 21µM, RORg inh inactive, IL-1B inflam inh -60 and VP16 counter inactive.
`Cc1n[nH]c(=O)nc1NCc1ccc(Cl)cc1` gave TDP1 cell noCPT inactive, LDHA block inactive, TDP1 cell CPT inactive, RORg inh inactive, IL-1B inflam inh inactive and VP16 counter inactive.
`Cc1ccc(CNC(=S)NNC=O)cc1` gave LDHA block inactive.
For COc1ccc(C2CC=C(C(C)=O)CN2S(=O)(=O)c2ccc(Cl)cc2)cc1 (stereo unspecified) the results were TDP1 cell noCPT 16µM, LDHA block inactive, TDP1 cell CPT 16µM and IL-1B inflam inh inactive.
CCOC(=O)NC(=S)Nc1cccc(C)n1 was read as TDP1 cell noCPT inactive, LDHA block inactive, TDP1 cell CPT inactive and IL-1B inflam inh inactive.
For CCCOc1ccc(F)cc1-c1cc(C(=O)Nc2ccc(C(C)C)cc2)[nH]n1 the results were TDP1 cell noCPT 26µM, LDHA block inactive, TDP1 cell CPT inconclusive and IL-1B inflam inh inactive.
`CCc1nnc(NC(=O)CSc2nnc(CSc3nc(C)cc(C)n3)o2)s1` gave TDP1 cell noCPT inactive, LDHA block inactive, TDP1 cell CPT inactive, RORg inh 5.6µM, IL-1B inflam inh inactive and VP16 counter 13µM.
Screening CC(=O)c1ccc(N2CCN(c3ccnc4cc(Cl)ccc34)CC2)cc1 returned TDP1 cell noCPT 3.7µM, LDHA block inactive, TDP1 cell CPT inconclusive, RORg inh inactive, IL-1B inflam inh inactive and VP16 counter inactive.
Cn1ccc2c(OCC(=O)Nc3ccc([N+](=O)[O-])cc3)cccc2c1=O was read as TDP1 cell noCPT inconclusive, LDHA block inactive and TDP1 cell CPT inactive.
CCOC(=O)C1CCN(Cc2cnc(Oc3ccc(C(C)(C)C)cc3)s2)CC1 was read as TDP1 cell noCPT 21µM, LDHA block inactive, TDP1 cell CPT inconclusive, RORg inh inactive, IL-1B inflam inh inactive and VP16 counter inactive.
For CC(Sc1n[nH]c(-c2cccs2)n1)C(=O)Nc1cc(Cl)cc(Cl)c1 (stereo unspecified) the results were LDHA block inactive.
`O=C(CSc1nc2ccc(NC(=O)c3ccccc3F)cc2s1)Nc1ccccc1` gave LDHA block inactive.
Screening COc1ccc(C2C(C(=O)Nc3ccccc3)=C(C)Nc3nc(-c4ccccc4)nn32)c(OC)c1 (stereo unspecified) returned TDP1 cell noCPT inconclusive, LDHA block inactive and TDP1 cell CPT 16µM.
For O=C(NCC1CCCO1)c1ccc(COc2ccc(Br)cc2)cc1 (stereo unspecified) the results were TDP1 cell noCPT 23.1µM, LDHA block inactive, TDP1 cell CPT 29.1µM, RORg inh inconclusive, IL-1B inflam inh inconclusive and VP16 counter inconclusive.
Screening CCc1nc2c(OCc3ccc(OC(F)F)cc3)cccn2c1N(C)C(=O)c1cccs1 returned TDP1 cell noCPT 16.4µM, LDHA block inactive, TDP1 cell CPT 20.6µM and IL-1B inflam inh inactive.
Screening N#CC1=C2SCN(C3CCCCC3)CN2C(=O)CC1c1c(F)cccc1Cl (stereo unspecified) returned TDP1 cell noCPT inconclusive, LDHA block inactive and TDP1 cell CPT inconclusive.
Screening Cc1cc(=O)oc(C)c1C(=O)N1CCN(C(c2ccccc2)c2ccccc2)CC1 returned TDP1 cell noCPT 29.1µM, LDHA block inactive, TDP1 cell CPT 20.6µM, RORg inh inconclusive, IL-1B inflam inh inactive and VP16 counter inactive.
